Holding throughout (test): DAPPL (digital affinity profiling via proximity ligation, sequencing); 10 mM Tris-HCl pH 7.5, 50 mM NaCl, 1 mM DTT, 4% glycerol, room temperature, 30 min; GST-TFs on glutathione beads, 16-mer random dsDNA library, 0.1% formaldehyde crosslink after washing; high values mean tight binding
In one test the target is T1, FEV (Homo sapiens, UniProt Q99581 1-238).
T1 sequence: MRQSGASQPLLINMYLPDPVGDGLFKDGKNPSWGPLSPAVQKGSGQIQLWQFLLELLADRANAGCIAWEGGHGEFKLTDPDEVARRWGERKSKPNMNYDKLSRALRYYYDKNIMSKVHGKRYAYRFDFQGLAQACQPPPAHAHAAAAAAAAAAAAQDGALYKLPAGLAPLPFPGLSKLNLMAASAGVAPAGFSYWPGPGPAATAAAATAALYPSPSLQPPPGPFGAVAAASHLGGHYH
The note with it: protein: recombinant; tags: N-terminal GST; dsDNA, one strand shown. The procedure, abridged:
(§1)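 Human transcription factors were made in yeast as GST fusions, captured on glutathione beads and barcoded with DNA. With a tag-only sample included, the pool was incubated with 200 nmole of a random double-stranded 16-mer DNA library in Tris/NaCl/DTT/glycerol buffer at room temperature for 30 min, then crosslinked with 0.1% formaldehyde after washing, ligated by proximity, amplified and sequenced. For binding signal, each hexamer's read frequency for a factor is divided by its frequency for the tag-only sample.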

In another test the target is ETV5 (Homo sapiens, UniProt P41161 1-510). The note with it: protein: recombinant; tags: N-terminal GST; dsDNA, one strand shown. The procedure, abridged: as §1
ETV5, sequence (P41161 whole entry): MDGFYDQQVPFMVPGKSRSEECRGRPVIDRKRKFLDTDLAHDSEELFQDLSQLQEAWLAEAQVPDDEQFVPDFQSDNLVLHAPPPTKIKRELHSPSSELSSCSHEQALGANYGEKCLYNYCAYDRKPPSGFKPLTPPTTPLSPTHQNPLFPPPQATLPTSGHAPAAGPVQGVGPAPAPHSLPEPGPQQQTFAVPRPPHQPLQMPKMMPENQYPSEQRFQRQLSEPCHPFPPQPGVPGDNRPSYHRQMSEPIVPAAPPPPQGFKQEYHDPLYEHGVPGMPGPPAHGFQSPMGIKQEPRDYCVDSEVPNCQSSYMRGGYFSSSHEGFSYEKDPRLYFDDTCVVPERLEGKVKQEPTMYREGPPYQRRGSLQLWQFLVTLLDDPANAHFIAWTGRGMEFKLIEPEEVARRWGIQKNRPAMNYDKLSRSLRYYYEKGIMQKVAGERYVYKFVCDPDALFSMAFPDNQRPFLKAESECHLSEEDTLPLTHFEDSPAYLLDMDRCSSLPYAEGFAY
A further test addresses HSF1 (Homo sapiens, UniProt Q00613 1-529). The settings on record: protein: recombinant; tags: N-terminal GST; chain copies: 3; dsDNA, one strand shown. The procedure, abridged: as §1
In the next test the target is T2, SPIC (Homo sapiens, UniProt Q8N5J4 1-248).
T2 sequence: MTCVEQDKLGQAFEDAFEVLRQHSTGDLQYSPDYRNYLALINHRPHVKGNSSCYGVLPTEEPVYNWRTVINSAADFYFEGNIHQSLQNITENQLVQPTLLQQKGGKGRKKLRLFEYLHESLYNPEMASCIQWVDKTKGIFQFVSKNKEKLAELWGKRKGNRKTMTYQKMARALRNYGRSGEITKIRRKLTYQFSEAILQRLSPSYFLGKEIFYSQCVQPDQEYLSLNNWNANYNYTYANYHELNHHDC
The settings on record: protein: recombinant; tags: N-terminal GST; dsDNA, one strand shown. The gist of the method: as §1

The next test concerns the target ELF4 (Homo sapiens, UniProt Q99607 1-663). The settings on record: protein: recombinant; tags: N-terminal GST; dsDNA, one strand shown. The procedure, abridged:
as §1

The next test addresses T3, ELK4 (Homo sapiens, UniProt P28324-2 1-405).
T3 sequence: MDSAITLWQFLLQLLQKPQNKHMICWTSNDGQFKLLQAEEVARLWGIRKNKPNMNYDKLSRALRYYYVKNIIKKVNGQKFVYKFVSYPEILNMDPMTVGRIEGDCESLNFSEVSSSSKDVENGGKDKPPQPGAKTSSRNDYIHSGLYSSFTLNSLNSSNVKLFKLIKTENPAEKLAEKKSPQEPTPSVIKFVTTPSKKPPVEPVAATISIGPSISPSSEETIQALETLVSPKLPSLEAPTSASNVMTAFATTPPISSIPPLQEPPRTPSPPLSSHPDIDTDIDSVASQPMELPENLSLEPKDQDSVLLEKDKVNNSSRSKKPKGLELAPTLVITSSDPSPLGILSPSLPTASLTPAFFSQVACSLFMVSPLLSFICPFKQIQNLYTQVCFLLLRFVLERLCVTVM
The settings on record: protein: recombinant; tags: N-terminal GST; dsDNA, one strand shown. The procedure, abridged:
as §1

In a further test the target is T4, ETV2 (Homo sapiens, UniProt O00321 1-342).
T4 sequence: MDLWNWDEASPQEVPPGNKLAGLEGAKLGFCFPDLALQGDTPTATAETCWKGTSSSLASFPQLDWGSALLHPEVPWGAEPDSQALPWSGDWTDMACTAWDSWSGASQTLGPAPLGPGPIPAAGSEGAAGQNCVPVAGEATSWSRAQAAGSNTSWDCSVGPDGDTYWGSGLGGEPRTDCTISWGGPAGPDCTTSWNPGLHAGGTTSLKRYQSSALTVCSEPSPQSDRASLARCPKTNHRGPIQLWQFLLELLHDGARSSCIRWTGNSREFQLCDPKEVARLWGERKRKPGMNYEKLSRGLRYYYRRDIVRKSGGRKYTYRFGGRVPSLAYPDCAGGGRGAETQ
The note with it: protein: recombinant; tags: N-terminal GST; dsDNA, one strand shown. The procedure, abridged: as §1

The target in another test is T5, ELF3 (Homo sapiens, UniProt P78545 1-371).
T5 sequence: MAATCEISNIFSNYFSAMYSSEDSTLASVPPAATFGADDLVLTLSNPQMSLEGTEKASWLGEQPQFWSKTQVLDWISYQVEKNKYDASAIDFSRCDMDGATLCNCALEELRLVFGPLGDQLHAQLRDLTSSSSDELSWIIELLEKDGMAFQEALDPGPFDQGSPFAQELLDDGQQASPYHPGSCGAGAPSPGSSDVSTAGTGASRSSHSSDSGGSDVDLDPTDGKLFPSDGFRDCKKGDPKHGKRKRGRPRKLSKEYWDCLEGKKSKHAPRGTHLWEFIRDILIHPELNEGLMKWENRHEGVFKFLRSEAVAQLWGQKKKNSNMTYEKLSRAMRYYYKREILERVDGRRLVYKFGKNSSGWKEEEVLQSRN
The settings on record: protein: recombinant; tags: N-terminal GST; dsDNA, one strand shown. The procedure, abridged: as §1

For a further test, the target named is CRX (Homo sapiens, UniProt O43186 1-299). The note with it: protein: recombinant; tags: N-terminal GST; dsDNA, one strand shown. The procedure, abridged:
as §1

Another test has as its target ETV1 (Homo sapiens, UniProt P50549 1-477). The note with it: protein: recombinant; tags: N-terminal GST; dsDNA, one strand shown. The gist of the method:
as §1

For the next test, the target named is T6, ERF (Homo sapiens, UniProt P50548 1-548).
T6 sequence: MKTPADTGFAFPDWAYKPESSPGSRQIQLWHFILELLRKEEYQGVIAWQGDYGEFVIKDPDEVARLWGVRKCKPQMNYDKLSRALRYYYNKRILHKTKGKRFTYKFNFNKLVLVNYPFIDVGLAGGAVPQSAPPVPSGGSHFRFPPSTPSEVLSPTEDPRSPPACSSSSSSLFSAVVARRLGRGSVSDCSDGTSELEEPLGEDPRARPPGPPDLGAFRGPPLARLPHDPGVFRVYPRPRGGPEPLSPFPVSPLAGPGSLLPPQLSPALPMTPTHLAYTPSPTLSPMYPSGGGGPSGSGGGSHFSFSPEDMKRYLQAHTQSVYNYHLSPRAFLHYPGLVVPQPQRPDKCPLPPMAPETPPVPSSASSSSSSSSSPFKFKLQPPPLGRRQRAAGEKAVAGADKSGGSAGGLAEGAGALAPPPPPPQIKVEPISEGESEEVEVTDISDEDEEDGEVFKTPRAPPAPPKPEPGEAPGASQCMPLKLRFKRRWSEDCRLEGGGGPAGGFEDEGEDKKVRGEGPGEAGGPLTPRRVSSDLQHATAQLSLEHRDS
The settings on record: protein: recombinant; tags: N-terminal GST; dsDNA, one strand shown. The procedure, abridged: as §1

For another test, the target named is T7, ETV3L (Homo sapiens, UniProt Q6ZN32 1-361).
T7 sequence: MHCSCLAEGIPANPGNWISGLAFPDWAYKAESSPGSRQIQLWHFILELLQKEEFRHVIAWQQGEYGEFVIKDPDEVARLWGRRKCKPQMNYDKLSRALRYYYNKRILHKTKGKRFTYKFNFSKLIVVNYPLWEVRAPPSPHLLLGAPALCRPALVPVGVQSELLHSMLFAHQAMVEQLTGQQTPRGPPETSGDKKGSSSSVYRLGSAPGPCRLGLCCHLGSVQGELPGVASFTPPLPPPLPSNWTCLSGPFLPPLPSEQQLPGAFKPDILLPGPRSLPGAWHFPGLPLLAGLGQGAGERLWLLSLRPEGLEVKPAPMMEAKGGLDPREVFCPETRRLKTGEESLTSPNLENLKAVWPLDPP
The settings on record: protein: recombinant; tags: N-terminal GST; dsDNA, one strand shown. The procedure, abridged: as §1

In another test the target is T8, ETS2 (Homo sapiens, UniProt P15036 1-469).
T8 sequence: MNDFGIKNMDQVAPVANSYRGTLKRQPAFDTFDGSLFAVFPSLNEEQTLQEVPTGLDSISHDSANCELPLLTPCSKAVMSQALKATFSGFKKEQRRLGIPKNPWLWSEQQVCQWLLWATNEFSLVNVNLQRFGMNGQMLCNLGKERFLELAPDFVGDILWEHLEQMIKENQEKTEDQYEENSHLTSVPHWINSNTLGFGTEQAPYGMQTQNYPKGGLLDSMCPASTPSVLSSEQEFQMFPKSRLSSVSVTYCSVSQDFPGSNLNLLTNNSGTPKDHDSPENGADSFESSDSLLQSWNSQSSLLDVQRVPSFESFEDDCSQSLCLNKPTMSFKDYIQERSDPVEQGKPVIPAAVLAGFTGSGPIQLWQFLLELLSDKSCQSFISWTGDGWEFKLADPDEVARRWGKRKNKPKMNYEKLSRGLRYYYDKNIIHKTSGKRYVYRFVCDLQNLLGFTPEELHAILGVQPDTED
The note with it: protein: recombinant; tags: N-terminal GST; dsDNA, one strand shown. The gist of the method:
as §1

A further test addresses T9, SPDEF (Homo sapiens, UniProt O95238 1-335).
T9 sequence: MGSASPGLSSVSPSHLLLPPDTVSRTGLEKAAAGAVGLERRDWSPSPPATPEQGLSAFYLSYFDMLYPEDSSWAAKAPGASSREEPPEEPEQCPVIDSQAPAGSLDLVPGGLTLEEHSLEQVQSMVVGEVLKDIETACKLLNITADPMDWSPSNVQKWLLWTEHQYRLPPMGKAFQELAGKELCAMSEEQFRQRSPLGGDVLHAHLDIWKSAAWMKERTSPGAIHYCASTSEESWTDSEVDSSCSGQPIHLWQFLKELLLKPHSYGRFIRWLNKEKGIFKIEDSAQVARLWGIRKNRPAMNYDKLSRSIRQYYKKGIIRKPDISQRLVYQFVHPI
The note with it: protein: recombinant; tags: N-terminal GST; dsDNA, one strand shown. The procedure, abridged: as §1

For another test, the target named is T10, ETV7 (Homo sapiens, UniProt Q9Y603 1-341).
T10 sequence: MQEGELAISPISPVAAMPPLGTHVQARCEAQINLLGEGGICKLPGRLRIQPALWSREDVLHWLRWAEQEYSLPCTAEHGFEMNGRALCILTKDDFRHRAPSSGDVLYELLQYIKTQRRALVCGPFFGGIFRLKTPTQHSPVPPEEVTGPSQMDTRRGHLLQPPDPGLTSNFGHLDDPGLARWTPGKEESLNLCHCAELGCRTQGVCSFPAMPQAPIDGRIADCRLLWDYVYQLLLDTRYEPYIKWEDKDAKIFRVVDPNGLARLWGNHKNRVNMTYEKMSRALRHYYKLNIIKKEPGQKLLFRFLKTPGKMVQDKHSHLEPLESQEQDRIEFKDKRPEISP
The note with it: protein: recombinant; tags: N-terminal GST; dsDNA, one strand shown. The gist of the method: as §1

The next test concerns the target T11, ELF5 (Homo sapiens, UniProt Q9UKW6-2 1-255).
T11 sequence: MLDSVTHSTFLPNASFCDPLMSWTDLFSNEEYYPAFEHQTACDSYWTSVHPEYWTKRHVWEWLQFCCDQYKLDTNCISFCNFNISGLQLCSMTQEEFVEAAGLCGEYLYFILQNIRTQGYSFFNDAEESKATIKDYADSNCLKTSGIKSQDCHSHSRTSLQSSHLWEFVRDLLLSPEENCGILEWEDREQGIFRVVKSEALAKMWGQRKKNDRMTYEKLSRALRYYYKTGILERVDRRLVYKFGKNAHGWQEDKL
The settings on record: protein: recombinant; tags: N-terminal GST; dsDNA, one strand shown. The procedure, abridged:
as §1

The next test deals with T12, ETV3 (Homo sapiens, UniProt P41162-2 1-143).
T12 sequence: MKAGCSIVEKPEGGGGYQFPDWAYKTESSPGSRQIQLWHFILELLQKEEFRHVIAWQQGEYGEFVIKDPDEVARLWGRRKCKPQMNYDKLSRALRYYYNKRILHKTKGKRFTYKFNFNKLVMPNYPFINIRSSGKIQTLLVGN
The note with it: protein: recombinant; tags: N-terminal GST; dsDNA, one strand shown. The procedure, abridged:
as §1

The next test deals with ETV6 (Homo sapiens, UniProt P41212 1-452). The settings on record: protein: recombinant; tags: N-terminal GST; dsDNA, one strand shown. The gist of the method: as §1
ETV6, sequence (P41212 whole entry): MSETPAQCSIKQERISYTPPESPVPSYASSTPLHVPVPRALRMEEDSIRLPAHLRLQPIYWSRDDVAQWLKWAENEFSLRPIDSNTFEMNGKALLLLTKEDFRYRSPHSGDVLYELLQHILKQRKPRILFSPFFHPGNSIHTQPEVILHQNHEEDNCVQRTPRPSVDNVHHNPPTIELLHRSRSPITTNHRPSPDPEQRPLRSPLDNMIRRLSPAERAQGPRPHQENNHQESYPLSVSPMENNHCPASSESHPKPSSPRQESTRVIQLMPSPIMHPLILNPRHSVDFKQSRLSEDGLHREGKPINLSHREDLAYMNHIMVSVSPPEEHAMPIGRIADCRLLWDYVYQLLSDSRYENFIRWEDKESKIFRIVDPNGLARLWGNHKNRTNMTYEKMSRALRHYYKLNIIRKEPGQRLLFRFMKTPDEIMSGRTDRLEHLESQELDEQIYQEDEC

ELF4, sequence (Q99607 whole entry): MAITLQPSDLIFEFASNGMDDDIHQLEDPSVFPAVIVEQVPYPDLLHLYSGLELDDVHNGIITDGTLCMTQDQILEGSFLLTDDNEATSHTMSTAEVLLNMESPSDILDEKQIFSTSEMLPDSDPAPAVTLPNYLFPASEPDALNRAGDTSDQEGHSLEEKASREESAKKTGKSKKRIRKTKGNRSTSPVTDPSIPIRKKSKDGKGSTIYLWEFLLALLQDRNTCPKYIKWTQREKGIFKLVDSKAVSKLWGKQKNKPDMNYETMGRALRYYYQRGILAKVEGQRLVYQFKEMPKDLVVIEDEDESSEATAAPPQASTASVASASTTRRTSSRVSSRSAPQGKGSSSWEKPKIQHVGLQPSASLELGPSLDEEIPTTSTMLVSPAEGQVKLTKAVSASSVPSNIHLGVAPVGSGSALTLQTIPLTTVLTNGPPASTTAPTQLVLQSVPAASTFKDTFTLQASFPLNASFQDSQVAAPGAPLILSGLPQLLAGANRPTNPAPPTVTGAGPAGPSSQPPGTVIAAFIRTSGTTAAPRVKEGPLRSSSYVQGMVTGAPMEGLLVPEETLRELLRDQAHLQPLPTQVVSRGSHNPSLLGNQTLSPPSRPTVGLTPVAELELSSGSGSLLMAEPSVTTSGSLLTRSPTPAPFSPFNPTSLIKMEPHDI
CRX, sequence (O43186 whole entry): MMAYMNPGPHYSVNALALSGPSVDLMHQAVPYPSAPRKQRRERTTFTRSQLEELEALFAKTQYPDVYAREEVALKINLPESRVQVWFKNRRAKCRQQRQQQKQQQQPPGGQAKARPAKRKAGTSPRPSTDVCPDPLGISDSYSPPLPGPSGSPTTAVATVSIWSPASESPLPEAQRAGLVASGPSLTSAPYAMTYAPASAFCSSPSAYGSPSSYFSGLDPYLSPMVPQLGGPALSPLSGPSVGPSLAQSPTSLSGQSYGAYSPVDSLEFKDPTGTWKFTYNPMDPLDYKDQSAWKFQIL
HSF1, sequence (Q00613 whole entry): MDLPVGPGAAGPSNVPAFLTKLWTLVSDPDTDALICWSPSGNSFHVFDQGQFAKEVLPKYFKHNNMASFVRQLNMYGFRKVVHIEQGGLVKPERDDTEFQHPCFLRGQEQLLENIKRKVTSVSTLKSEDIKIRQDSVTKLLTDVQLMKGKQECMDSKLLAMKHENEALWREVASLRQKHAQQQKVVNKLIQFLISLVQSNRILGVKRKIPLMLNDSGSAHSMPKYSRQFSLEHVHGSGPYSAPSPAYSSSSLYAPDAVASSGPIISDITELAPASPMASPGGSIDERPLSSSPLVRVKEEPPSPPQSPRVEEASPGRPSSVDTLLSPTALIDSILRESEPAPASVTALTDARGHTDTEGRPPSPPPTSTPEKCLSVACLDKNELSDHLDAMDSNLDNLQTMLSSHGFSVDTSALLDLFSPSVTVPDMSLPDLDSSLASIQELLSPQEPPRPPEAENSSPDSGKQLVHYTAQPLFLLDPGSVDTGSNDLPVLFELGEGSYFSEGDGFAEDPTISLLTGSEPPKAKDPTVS
ETV1, sequence (P50549 whole entry): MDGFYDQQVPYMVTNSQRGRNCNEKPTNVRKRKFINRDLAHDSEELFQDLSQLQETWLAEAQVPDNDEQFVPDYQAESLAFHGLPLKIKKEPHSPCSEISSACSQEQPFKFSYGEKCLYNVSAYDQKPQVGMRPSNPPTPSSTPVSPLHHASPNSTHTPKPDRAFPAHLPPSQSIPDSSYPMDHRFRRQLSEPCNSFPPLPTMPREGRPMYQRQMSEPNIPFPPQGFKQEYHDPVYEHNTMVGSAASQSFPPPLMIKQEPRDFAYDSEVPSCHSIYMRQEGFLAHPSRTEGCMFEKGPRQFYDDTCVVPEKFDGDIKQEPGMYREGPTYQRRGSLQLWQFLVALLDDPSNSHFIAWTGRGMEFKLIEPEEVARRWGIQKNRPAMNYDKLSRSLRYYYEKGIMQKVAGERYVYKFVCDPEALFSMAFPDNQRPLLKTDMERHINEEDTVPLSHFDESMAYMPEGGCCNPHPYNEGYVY

Turning to TCGCTC, the binding signal with FEV was 1.23 fold enrichment (6-mer frequency, TF over GST control); in the test with ETV5, 1.24 fold enrichment (6-mer frequency, TF over GST control); with HSF1, 1.25 fold enrichment (6-mer frequency, TF over GST control); with SPIC, 1.24 fold enrichment (6-mer frequency, TF over GST control); with ELF4, 1.31 fold enrichment (6-mer frequency, TF over GST control); in the test with ELK4, 1.29 fold enrichment (6-mer frequency, TF over GST control). The binding signal in the test with ETV2 was 1.22 fold enrichment (6-mer frequency, TF over GST control); in the test with ELF3 it was 1.4 fold enrichment (6-mer frequency, TF over GST control); with CRX, 1.12 fold enrichment (6-mer frequency, TF over GST control); in the test with ETV1, 1.38 fold enrichment (6-mer frequency, TF over GST control); in the test with ERF it was 1.35 fold enrichment (6-mer frequency, TF over GST control); with ETV3L it was 1.37 fold enrichment (6-mer frequency, TF over GST control). Also, the binding signal with ETS2 was 1.32 fold enrichment (6-mer frequency, TF over GST control); in the test with SPDEF, 1.19 fold enrichment (6-mer frequency, TF over GST control); with ETV7, 1.02 fold enrichment (6-mer frequency, TF over GST control); with ELF5, 1.25 fold enrichment (6-mer frequency, TF over GST control); with ETV3 it was 1.11 fold enrichment (6-mer frequency, TF over GST control); in the test with ETV6, 1.28 fold enrichment (6-mer frequency, TF over GST control).

Source of the values: publication PMC7862700, “An all-to-all approach to the identification of sequence-specific readers for epigenetic DNA modifications on cytosine”.
